# Results published in paper PMC13494018.
# Values without a mark were called inactive. No rule for the calls is given here.
# Molecular target: PDL1, Q9NZQ7
# Sequence (Q9NZQ7 whole entry): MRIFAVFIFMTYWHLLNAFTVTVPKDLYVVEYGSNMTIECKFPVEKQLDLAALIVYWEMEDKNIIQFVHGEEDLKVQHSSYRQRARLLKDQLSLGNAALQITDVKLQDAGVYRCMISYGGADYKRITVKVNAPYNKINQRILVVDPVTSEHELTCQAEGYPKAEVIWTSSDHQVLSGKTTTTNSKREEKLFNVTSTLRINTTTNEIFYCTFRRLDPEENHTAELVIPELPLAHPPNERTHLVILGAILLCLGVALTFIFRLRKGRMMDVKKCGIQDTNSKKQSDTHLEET
row,Binder,binding in a display sort
1,d8r1_design_ppi_400_dldesign_0_cycle0_af2pred (protein) SAELAAIKAAAENARAGAILLAKESKAETALKFNEAAKERLLKLAAATADAKAAKAVVEEEAKKAEEEIKKIGEE,not found
2,d8r1_design_ppi_266_dldesign_0_cycle0_af2pred (protein) SKVEEAKERFEKVVEEAEKKVKEALAKAKTAEEALKASIEAIKEAASEIAKIYSEVGEEVADLAVEALARLSALTAEAKAAAAKKAAA,not found
3,d8r1_design_ppi_139_dldesign_0_cycle0_af2pred (protein) EELLEKLKEKAEKVKKLAEEGAEAEELEKARKELGAALSALTRAIAEASPELAAKGREAAAEAAKAAIKAGEKAEELKKA,not found
4,d8r1_design_ppi_1381_dldesign_0_cycle1_af2pred (protein) AAARQELVDRALAALDAARAASPEEAVAIAPKAYGLAVMVGEDPRVQAALEAAAAANPAAAPILNEALALARATAAAQAAARAAA,not found
5,d8r1_design_ppi_416_dldesign_0_cycle0_af2pred (protein) SEEAARILAETLGTISAQTAAAKAAAAAGDVEAARAAAAAARAAAEEGAKRLEELGNKSGAEALRSIGAATAAHIKALAAKAAA,binds (active)
6,d8r1_design_ppi_1038_dldesign_0_cycle1_af2pred (protein) SDKRLAKNTAEAILRRTKELAKKAAAATAEEAKALAAIAEKGAKSAEAVAKKSGDEETKKLAKEAKEAAKKAKE,not found
7,d8r1_design_ppi_118_dldesign_0_cycle0_af2pred (protein) GLVSLLRAAKNTLESAIEAEDAEKAAKYLAGAAQLLEGAAKLDPRVEPAAKLAKEAAAAAKADIEKGKAKAKEALKAVEELLKEAEEE,not found
8,d8r1_design_ppi_508_dldesign_0_cycle1_af2pred (protein) AGKEALAKAIAEVKELVTAAMLANQKSREEGIKTAKEQAEKAKKLAEEAKASPLAAEIVKVLQSGRDFLEKLAEMLKES,not found
9,d8r1_design_ppi_1323_dldesign_0_cycle1_af2pred (protein) MKASIKHLIEQAKKYAKEAKETGSDALARAAASAAAAAAVLAKEAGDKELAKEAEKVAKEIAEVAPPSIAKYAKEAAKLAAE,not found
10,d8r1_design_ppi_679_dldesign_0_cycle1_af2pred (protein) ATAEARRAVVEEAIARITAALADRPQWAAKAAAVLERGARLGREAEAARAVAAMLEVLGYTEAAAVAAEAAERIAAL,not found
11,d8r1_design_ppi_1423_dldesign_0_cycle0_af2pred (protein) STAEKIAKYNKFAEEAKAAAKRVAEEGEEAAKEAIETLKKLAKESDAETAETLNKLAEIAEEGGGSAALAAMQAAAVHFANKAAKLAA,not found
12,d8r1_design_ppi_645_dldesign_0_cycle0_af2pred (protein) KLEEAKEKLEKGKELLKKAKEDPENAIEYAKEALKEFSEASRLAAEAAKDEEYKEEAEELLKEANKLASEATQLLAKKASEEEK,not found
13,d8r1_design_ppi_1339_dldesign_0_cycle0_af2pred (protein) DEAWLAEIKALVSAAVAAAREGDVAALAAAQAAAAALAAAAPASVKPAAANATAGIATLLELTKERLEEKA,not found
14,d8r1_design_ppi_419_dldesign_0_cycle0_af2pred (protein) SELEEEARKAEEEFRAALAELEAAAAELEKLDPAAGATARRAAEGARGLLELAKKFSVKSQLNVAKSMLRGAERQLAAARARVAALK,not found
15,d8r1_design_ppi_996_dldesign_0_cycle1_af2pred (protein) SASDIKAAQKAAAAVLRVAAERFPEVAAVAEPAAETAYNGDAETAIKAILEAAEAIRAAAARLPGGAELRAYADALENIAALLKRLAA,not found
16,d8r1_design_ppi_412_dldesign_0_cycle1_af2pred (protein) AKAAQLRATSDLYALAYIAEKKVGKALADKLRAAAASGDPAAMLAAAEEAAKAIGEIGKRLYERLVAALA,not found
17,d8r1_design_ppi_321_dldesign_0_cycle1_af2pred (protein) GSNFEKAYYAGEAYSYAYAAVKEAKALVKALGDAAKPLLDEAEALLKKIEEVLKNGNLEEAKKMLEEAKALLEKVKAA,binds (active)
18,d8r1_design_ppi_219_dldesign_0_cycle1_af2pred (protein) DARLERVAKVTAEAYAKVAAVAAGEKLPLARRAAALLAAGGFSPEAAAEYFAEAKAIAAEIGPEAAAIIEEAGKAV,not found
19,d8r1_design_ppi_790_dldesign_0_cycle1_af2pred (protein) KAEEAKALAEKAIAAAPDVDAAAEEIAAAVKLGTGEALVAAARAAAAAIRALGDPAAQARLLELAREHGSRTYAAVAAGLAIARAEAA,not found

row,Binder,binding in a display sort
1,d8r1_design_ppi_753_dldesign_0_cycle1_af2pred (protein) NAAAKAALAAAKAAVEGASLLVEVAEKEGSKGMLEAAKRVAEEAIAAAEKAAKLGATEEAAKLKAQAKEVKKRAEKLE,not found
2,d8r1_design_ppi_700_dldesign_0_cycle0_af2pred (protein) SENKAKMEEHLAKAKEALLKGDPAAAPLAEAMAKAAKEEGPAALMAAAAAAYAAVVAADPSAAPLASQALAHAAKAAIYLGDS,not found
3,d8r1_design_ppi_1265_dldesign_0_cycle0_af2pred (protein) SETEEGAKALIRAAANAAKYLAKKYGELAKKLAELVKKALEAGPEEAVKYLEEAAALAKEAGQKTGGTKAFAALQATLKKAAELKKK,not found
4,d8r1_design_ppi_1080_dldesign_0_cycle0_af2pred (protein) SMESVLKSAESLAEAARRLAAERAAEPELVLRAAENALAGGTKLGEARGPEVAKKVRERMEATLAEIRARLA,not found
5,d8r1_design_ppi_592_dldesign_0_cycle1_af2pred (protein) GDAEDAVRAAENALKSAENYLAKADTLEQAQKAINAAKGAREFIKYAAKLGADPATVAALEKKANAVEEAAKAKAKALA,not found
6,d8r1_design_ppi_290_dldesign_0_cycle1_af2pred (protein) SKAEAEKLKAQIEAAKAAGVAGDAATAAAAIAAITALADQAAALDPEYAAEVVNAANKAMLAVGDAREAKAAA,not found
7,d8r1_design_ppi_897_dldesign_0_cycle1_af2pred (protein) NPEAKDAALVKIGEGASYVAAASGDTAVARTVFTTSYTGVQEGNLEAAAAAAVATVAAAVDAATAARVAALAAAAVAAYKA,not found
8,d8r1_design_ppi_419_dldesign_0_cycle1_af2pred (protein) SALEEKAKEAIEKMEKAAEELKKAAAELKKLDPEAGAAAEAALEAHLAILELAKKFSTKVTLNVAEAMTRGLERALKEAKARIAALK,not found
9,d8r1_design_ppi_674_dldesign_0_cycle1_af2pred (protein) SEEKINQAWIDTSKASELILAGEELSVTDPEKGAALIEKGRALAEEAAKAVPSKAEAILSTAEKTLEVAKARAAEVAA,not found
10,d8r1_design_ppi_87_dldesign_0_cycle0_af2pred (protein) MEEEFDERMRKAAEYLAKMDAALAAIKAAGDRAEAEKLLAELRKAGEEMAKELGEAGKAIKEALEAQAQAALAA,not found
11,d8r1_design_ppi_1135_dldesign_0_cycle1_af2pred (protein) DPREQFAAAVKEAAAALPDIADQVLALGEQALAAEGQAAADAMKAFVTLVTAAAAKASPEAAKAAGIAAANAMKAVSKIEE,not found
12,d8r1_design_ppi_323_dldesign_0_cycle1_af2pred (protein) SALEEAKRAIAEARELAAEAKARGPAAAPAAAIAANAIAGAELLVELGSYEAATAVARAGIRVARAYLAAV,not found
13,d8r1_design_ppi_78_dldesign_0_cycle1_af2pred (protein) SMKKEEAKKVAEEARKAAKEAEELAKKIGDAKLAQQAKNIAAGADKAAEFGSLNMVKAFLREAKKLKEEAKKKLA,not found
14,d8r1_design_ppi_536_dldesign_0_cycle0_af2pred (protein) SKDEEIAKLLLKTAEAARKDAKKALELAKELKKLGNKNQGGAIVTLLQAAVENKGAAGKSALAGAVKLAEAKAEDLLAK,not found
15,d8r1_design_ppi_456_dldesign_0_cycle1_af2pred (protein) SAQAAAAEKLRALADAIAAASPAYQPAANALRAAAVVAEKSGNGASALALLDAAIAAAAKVPGGAEWAAAIRAAAAEVRAAFA,not found
16,d8r1_design_ppi_305_dldesign_0_cycle1_af2pred (protein) AEEALKLLAEAAAAASPEVAALANQALALLKQAENPEAMKQAIALLNAAYLAADPAIQPLIRRALQLAMQVLAKADR,not found
17,d8r1_design_ppi_1408_dldesign_0_cycle1_af2pred (protein) EESVKASILAAIERGARLLAAENPAAGVAALTVARVLTTTGGLGSAIAGAAAFAAIAAAATGARGAAIGGSVVSFTVKLVEMYK,not found
18,d8r1_design_ppi_1136_dldesign_0_cycle1_af2pred (protein) AAEKEARDLAAADNAIALVKKMLEAGVSPENALATAEAAAALLSPAARARLLAAARAIVAAHEAAKAAAAA,not found
19,d8r1_design_ppi_700_dldesign_0_cycle1_af2pred (protein) EETKKKRDEYVKKAGEALLKADPTLTAQAAAIKDAAYNAGPAALMAAMAAAYKAAVAANPANAPYAAEAVNYAAKAAIYAKEA,not found
